# In PubChem BioAssay AID1159580 (chemical genetic matrix, 2015):
# About 2,000 (36%) of roughly 5,500 compounds were called active. Another 18% or so got no clear call; they are omitted. This is one part of the list. A number with no mark means an inactive call. Rule as the data show it: active = normalized growth mostly below about 0.91 (no sharp cut-off); inconclusive = no clear call, values can overlap the other calls; inactive = mostly above about 0.92.
# Test: chemical genetic growth profiling, strain panel (AID 1159580);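 also: tested at 20 µM; growth read once vehicle control cultures reached saturation at 30 °C; 1 = growth at the plate median or of vehicle wells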
# Details: S. cerevisiae deletion strains, growth OD
structure (smiles),measurement,setting,value
COC(=O)CCC(C)C1CCC2C3CC[C@@H]4C[C@H](O)CC[C@]4(C)C3C[C@H](O)[C@]12C (some centres undefined),normalized growth,"locus YJR043C, strain POL32, stronger effect = lower value",1.02
same,normalized growth,"locus YJR066W, strain TOR1, stronger effect = lower value",0.941
same,normalized growth,"locus YKL009W, strain mrt4, stronger effect = lower value",0.959
same,normalized growth,"locus YKL068W, stronger effect = lower value",0.993
same,normalized growth,"locus YKL085W, strain MDH1 (second series), stronger effect = lower value",0.991
same,normalized growth,"locus YKL085W, strain MDH1, stronger effect = lower value",0.991
same,normalized growth,"locus YKL160W, strain elf1, stronger effect = lower value",0.92
same,normalized growth,"locus YKL190W, strain CNB1, stronger effect = lower value",1.02
same,normalized growth,"locus YKR001C, strain vps1, stronger effect = lower value",0.931
same,normalized growth,"locus YKR026C, strain gcn3, stronger effect = lower value",1
same,normalized growth,"locus YKR091W, strain srl3, stronger effect = lower value",0.993
same,normalized growth,"locus YLL001W, strain dnm1, stronger effect = lower value",0.99
same,normalized growth,"locus YLL026W, stronger effect = lower value",0.986
same,normalized growth,"locus YLL041C, strain sdh2, stronger effect = lower value",1.01
same,normalized growth,"locus YLR027C, strain aat2, stronger effect = lower value",0.918 (active)
same,normalized growth,"locus YLR039C, strain RIC1, stronger effect = lower value",0.88
same,normalized growth,"locus YLR058C, strain SHM2, stronger effect = lower value",0.972
same,normalized growth,"locus YLR102C, strain apc9, stronger effect = lower value",1.01
same,normalized growth,"locus YLR113W, strain HOG1, stronger effect = lower value",0.439 (active)
same,normalized growth,"locus YLR221C, strain rsa3, stronger effect = lower value",0.932
same,normalized growth,"locus YLR258W, strain gsy2, stronger effect = lower value",0.958
same,normalized growth,"locus YLR262C, strain YPT6 (second series), stronger effect = lower value",0.776 (active)
same,normalized growth,"locus YLR262C, strain YPT6, stronger effect = lower value",0.792
same,normalized growth,"locus YLR268W, strain sec22, stronger effect = lower value",1
same,normalized growth,"locus YLR320W, strain mms22, stronger effect = lower value",0.812 (active)
same,normalized growth,"locus YLR330W, strain CHS5, stronger effect = lower value",0.903 (active)
same,normalized growth,"locus YLR342W, strain FKS1 (second series), stronger effect = lower value",0.933
same,normalized growth,"locus YLR342W, strain FKS1, stronger effect = lower value",0.699 (active)
same,normalized growth,"locus YLR357W, strain rsc2, stronger effect = lower value",0.982
same,normalized growth,"locus YLR370C, strain arc18, stronger effect = lower value",0.998
same,normalized growth,"locus YLR371W, strain rom2, stronger effect = lower value",1.01
same,normalized growth,"locus YLR384C, strain iki3, stronger effect = lower value",0.992
same,normalized growth,"locus YLR418C, strain cdc73, stronger effect = lower value",0.77 (active)
same,normalized growth,"locus YML016C, strain PPZ1, stronger effect = lower value",1.05
same,normalized growth,"locus YML032C, strain rad52, stronger effect = lower value",0.981
same,normalized growth,"locus YML120C, strain ndi1, stronger effect = lower value",0.988
same,normalized growth,"locus YML124C, strain tub3, stronger effect = lower value",1
same,normalized growth,"locus YMR058W, strain fet3, stronger effect = lower value",0.976
same,normalized growth,"locus YMR078C, strain ctf18, stronger effect = lower value",1.01
same,normalized growth,"locus YMR125W, strain sto1, stronger effect = lower value",0.983
same,normalized growth,"locus YMR129W, stronger effect = lower value",1
same,normalized growth,"locus YMR205C, strain PFK2, stronger effect = lower value",0.846 (active)
same,normalized growth,"locus YMR223W, strain ubp8, stronger effect = lower value",0.98
same,normalized growth,"locus YMR231W, strain pep5, stronger effect = lower value",0.977
same,normalized growth,"locus YMR263W, strain SAP30, stronger effect = lower value",0.998
same,normalized growth,"locus YMR307W, strain GAS1, stronger effect = lower value",0.843
same,normalized growth,"locus YNL067W, strain RPL9B, stronger effect = lower value",0.98
same,normalized growth,"locus YNL071W, strain lat1, stronger effect = lower value",0.72 (active)
same,normalized growth,"locus YNL153C, strain GIM3, stronger effect = lower value",0.982
same,normalized growth,"locus YNL183C, strain NPR1, stronger effect = lower value",0.908
same,normalized growth,"locus YNL209W, strain ssb2, stronger effect = lower value",1
same,normalized growth,"locus YNL233W, strain BNI4, stronger effect = lower value",0.927
same,normalized growth,"locus YNL248C, strain rpa49, stronger effect = lower value",1.04
same,normalized growth,"locus YNL250W, strain rad50, stronger effect = lower value",1.04
same,normalized growth,"locus YNL271C, strain bni1, stronger effect = lower value",1.01
same,normalized growth,"locus YNL298W, strain CLA4, stronger effect = lower value",1.05
same,normalized growth,"locus YNL307C, strain MCK1, stronger effect = lower value",0.917
same,normalized growth,"locus YNL322C, strain KRE1 (second series), stronger effect = lower value",0.999
same,normalized growth,"locus YNL322C, strain KRE1, stronger effect = lower value",1.01
same,normalized growth,"locus YNR049C, strain mso1, stronger effect = lower value",0.99
same,normalized growth,"locus YNR052C, strain pop2, stronger effect = lower value",0.971
same,normalized growth,"locus YOL006C, strain TOP1, stronger effect = lower value",0.909
same,normalized growth,"locus YOL012C, strain htz1",0.571
same,normalized growth,"locus YOL147C, strain pex11, stronger effect = lower value",1.02
same,normalized growth,"locus YOR001W, strain rrp6, stronger effect = lower value",0.995
same,normalized growth,"locus YOR061W, strain CKA2, stronger effect = lower value",0.999
same,normalized growth,"locus YOR069W, strain VPS5, stronger effect = lower value",1.02
same,normalized growth,"locus YOR070C, strain gyp1, stronger effect = lower value",0.971
same,normalized growth,"locus YOR080W, strain dia2, stronger effect = lower value",1.01
same,normalized growth,"locus YOR083W, strain WHI5, stronger effect = lower value",0.984
same,normalized growth,"locus YOR106W, strain vam3, stronger effect = lower value",0.933
same,normalized growth,"locus YOR136W, strain idh2, stronger effect = lower value",1.01
same,normalized growth,"locus YOR144C, strain elg1, stronger effect = lower value",1.01
same,normalized growth,"locus YOR184W, strain ser1, stronger effect = lower value",0.853 (active)
same,normalized growth,"locus YOR231W, strain MKK1, stronger effect = lower value",0.814 (active)
same,normalized growth,"locus YOR265W, strain rbl2, stronger effect = lower value",0.98
same,normalized growth,"locus YOR270C, strain vph1, stronger effect = lower value",0.99
same,normalized growth,"locus YOR290C, strain snf2, stronger effect = lower value",1.01
same,normalized growth,"locus YOR316C, strain cot1, stronger effect = lower value",1.01
same,normalized growth,"locus YPL051W, strain arl3, stronger effect = lower value",0.913 (active)
same,normalized growth,"locus YPL078C, strain atp4, stronger effect = lower value",0.943
same,normalized growth,"locus YPL106C, strain sse1, stronger effect = lower value",0.989
same,normalized growth,"locus YPL240C, strain hsp82, stronger effect = lower value",0.992
same,normalized growth,"locus YPL256C, strain CLN2, stronger effect = lower value",0.8 (active)
same,normalized growth,"locus YPR119W, strain clb2, stronger effect = lower value",0.994
same,normalized growth,"locus YPR141C, strain kar3, stronger effect = lower value",1.01
same,normalized growth,"locus YPR163C, strain tif3, stronger effect = lower value",1.02
same,normalized growth,"locus YPR167C, strain met16, stronger effect = lower value",1.02
same,normalized growth,"strain wtn01, stronger effect = lower value",1.03
